Laboratory results taken from PubChem BioAssay (NCI).
The panel holds about 83,000 compounds, 20% with a hit somewhere; the sample as a whole holds those more often.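 The test compound was applied at a single concentration to cells in 96-well plates for 48 hours, and percent growth was recorded.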 Calls of active or inactive are those of the source. How the source made its calls: active means growth percent below 10; inactive means the rest.

What was measured:
Test in all cases: NCI-60 one-dose screen, 48 h (100 = growth as untreated, 0 = no growth, -100 = all killed)
Conditions in all cases: 10 µM unless noted
NCI-H23 lung = system: NCI-H23 lung
NCI-H226 lung = system: NCI-H226 lung
NCI-H322M lung = system: NCI-H322M lung
HOP-62 NSCLC = system: HOP-62 NSCLC
NCI-H460 lung = system: NCI-H460 lung
HOP-92 NSCLC = system: HOP-92 NSCLC
NCI-H522 lung = system: NCI-H522 lung
A549/ATCC NSCLC = system: A549/ATCC NSCLC
786-0 renal = system: 786-0 renal
COLO 205 colon = system: COLO 205 colon
DU-145 prostate = system: DU-145 prostate
K-562 leukemia = system: K-562 leukemia
MALME-3M melanoma = system: MALME-3M melanoma
MDA-MB-231 breast = system: MDA-MB-231 breast
RXF 393 renal = system: RXF 393 renal
SF-268 CNS = system: SF-268 CNS
SF-295 CNS = system: SF-295 CNS
SF-539 CNS = system: SF-539 CNS
UACC-257 melanoma = system: UACC-257 melanoma
M14 melanoma = system: M14 melanoma

Measured: growth

C=C1C(=O)O[C@H]2[C@H]1CC/C(CNC(=O)Cc1c[nH]c3ccccc13)=C\CC[C@@]1(C)O[C@@H]21
inactive: NCI-H23 lung 30% | NCI-H322M lung 82.2% | HOP-62 NSCLC 53.8% | NCI-H460 lung 29.6% | HOP-92 NSCLC 45.1% | A549/ATCC NSCLC 62% | DU-145 prostate 26.5% | MALME-3M melanoma 14.2% | MDA-MB-231 breast 16.1% | SF-268 CNS 51.2% | SF-295 CNS 69.9%
active: NCI-H226 lung -45.8% | NCI-H522 lung -79.4% | 786-0 renal -36.4% | COLO 205 colon -74.9% | K-562 leukemia -12.2% | RXF 393 renal -72.3% | SF-539 CNS -27.1% | UACC-257 melanoma 5.96% | M14 melanoma 3.28%

O=C(Cc1ccc(/C=C/C(=O)c2ncc[nH]2)cc1)Nc1cc(F)c(F)c(F)c1
active: 786-0 renal 8.88% | SF-539 CNS 5.66%
inactive: NCI-H23 lung 32.2% | NCI-H226 lung 95.2% | NCI-H322M lung 72.8% | HOP-62 NSCLC 90.6% | NCI-H460 lung 28.2% | HOP-92 NSCLC 116% | NCI-H522 lung 49.1% | A549/ATCC NSCLC 70.6% | COLO 205 colon 64.9% | DU-145 prostate 18.7% | K-562 leukemia 18.3% | MALME-3M melanoma 93.7% | MDA-MB-231 breast 41.4% | RXF 393 renal 13.1% | SF-268 CNS 58.3% | SF-295 CNS 77.3% | UACC-257 melanoma 99.9% | M14 melanoma 85.2%

CC1=Nc2cnc(Nc3ccc(N4CCCCC4)cc3)nc2Nc2ccccc21
inactive: NCI-H23 lung 67.1% | NCI-H226 lung 76.6% | NCI-H322M lung 75.7% | HOP-62 NSCLC 94.4% | NCI-H460 lung 86.8% | HOP-92 NSCLC 60.9% | NCI-H522 lung 40% | A549/ATCC NSCLC 79.8% | 786-0 renal 51.8% | COLO 205 colon 81.3% | DU-145 prostate 79.8% | K-562 leukemia 34.7% | MALME-3M melanoma 88.5% | MDA-MB-231 breast 60.4% | RXF 393 renal 68% | SF-268 CNS 91.2% | SF-295 CNS 83.8% | SF-539 CNS 79.9% | UACC-257 melanoma 93.8% | M14 melanoma 71.5%

COc1cc2c3c(c4c5ccccc5[nH]c4c2c(OC)c1OC)C(=O)N(CCN1CCCCC1)C3=O
inactive: NCI-H23 lung 17.5% | NCI-H226 lung 28.2% | NCI-H322M lung 32% | HOP-62 NSCLC 41.7% | HOP-92 NSCLC 48.7% | NCI-H522 lung 36.3% | COLO 205 colon 28.3% | MALME-3M melanoma 32% | MDA-MB-231 breast 38.1% | SF-268 CNS 22.7% | SF-295 CNS 32.9% | SF-539 CNS 41.4% | UACC-257 melanoma 42.2% | M14 melanoma 12.3%
active: NCI-H460 lung -48.3% | A549/ATCC NSCLC -63.3% | 786-0 renal -85.9% | DU-145 prostate -91.2% | K-562 leukemia 3.53% | RXF 393 renal -9.89%

O=C(OCc1ccc2c(Cl)cc(Cl)c(O)c2n1)N1CCN(C(=O)c2cc3ccccc3[nH]2)CC1
inactive: NCI-H23 lung 47.1% | NCI-H226 lung 28.3% | NCI-H322M lung 37.5% | HOP-62 NSCLC 20% | NCI-H460 lung 12.8% | HOP-92 NSCLC 14.7% | NCI-H522 lung 22.1% | A549/ATCC NSCLC 10.8% | 786-0 renal 44.2% | COLO 205 colon 39% | DU-145 prostate 43.8% | K-562 leukemia 19.9% | MALME-3M melanoma 36.8% | MDA-MB-231 breast 44.7% | RXF 393 renal 46.5% | SF-268 CNS 24.3% | SF-295 CNS 16.1% | SF-539 CNS 39.8% | UACC-257 melanoma 25.5% | M14 melanoma 16.9%

O=C(/C=C/c1ccccc1Cl)c1cccc(OCCCCOc2cccc(C(=O)/C=C/c3ccccc3Cl)c2)c1
inactive: NCI-H23 lung 96.5% | NCI-H226 lung 90.3% | NCI-H322M lung 99.9% | HOP-62 NSCLC 103% | NCI-H460 lung 99.6% | HOP-92 NSCLC 94.4% | NCI-H522 lung 97.1% | A549/ATCC NSCLC 95.3% | 786-0 renal 103% | COLO 205 colon 107% | DU-145 prostate 102% | K-562 leukemia 99.2% | MALME-3M melanoma 91.9% | MDA-MB-231 breast 102% | RXF 393 renal 99.6% | SF-268 CNS 106% | SF-295 CNS 104% | SF-539 CNS 101% | UACC-257 melanoma 98.2% | M14 melanoma 86.5%

CNC(=O)NCC1OC(n2cnc3c(NC(=O)Nc4ccccc4)ncnc32)C2OC(=O)CC12 (stereo not given)
inactive: NCI-H23 lung 90.2% | NCI-H226 lung 99.2% | NCI-H322M lung 101% | HOP-62 NSCLC 94.2% | NCI-H460 lung 114% | HOP-92 NSCLC 71.2% | NCI-H522 lung 106% | A549/ATCC NSCLC 120% | 786-0 renal 98.3% | COLO 205 colon 110% | DU-145 prostate 110% | K-562 leukemia 81.1% | MALME-3M melanoma 100% | MDA-MB-231 breast 98.9% | SF-268 CNS 99.7% | SF-295 CNS 103% | SF-539 CNS 104% | UACC-257 melanoma 125% | M14 melanoma 105%
active: RXF 393 renal -22.7%

COC(=O)[C@@]12CC=C(C)[C@]3(C[C@H](c4ccoc4)OC3=O)[C@H]1C=C[C@@H](O)[C@@]2(O)C(=O)OC
inactive: NCI-H23 lung 100% | NCI-H226 lung 116% | NCI-H322M lung 88.7% | HOP-62 NSCLC 91.3% | NCI-H460 lung 111% | HOP-92 NSCLC 102% | NCI-H522 lung 66.3% | A549/ATCC NSCLC 84.9% | 786-0 renal 97.4% | COLO 205 colon 110% | DU-145 prostate 98.3% | K-562 leukemia 94.1% | MALME-3M melanoma 104% | MDA-MB-231 breast 110% | RXF 393 renal 114% | SF-268 CNS 98.1% | SF-295 CNS 96.4% | SF-539 CNS 98.7% | UACC-257 melanoma 82.1% | M14 melanoma 101%
